Values without a mark were called inactive. Results filed as inconclusive are left out. Where a call stands in place of a potency, no number is given. Activity calls are given as the source filed them. Unless noted, calls come from the whole dose curve; as a rule, active = well fitted curve in the direction sought with a large enough effect; inconclusive = small, poorly fitted or top-dose-only effect, or another doubt; inactive = no such curve, though single readings can be large; an effect the other way counts as inactive or inconclusive.
Tests used:
[1] = molecular target: Glucocorticoid receptor (Homo sapiens) (UniProt P04150); test: GR-GFP Redistribution (AID 450;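 active = compounds whose dose series gives a full or clear partial fitted curve of increased nuclear translocation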; note: potency is the fitted concentration of half-maximal effect)
Sequence of Glucocorticoid receptor (Homo sapiens) (P04150 whole entry, looked up, the tested form may be a part): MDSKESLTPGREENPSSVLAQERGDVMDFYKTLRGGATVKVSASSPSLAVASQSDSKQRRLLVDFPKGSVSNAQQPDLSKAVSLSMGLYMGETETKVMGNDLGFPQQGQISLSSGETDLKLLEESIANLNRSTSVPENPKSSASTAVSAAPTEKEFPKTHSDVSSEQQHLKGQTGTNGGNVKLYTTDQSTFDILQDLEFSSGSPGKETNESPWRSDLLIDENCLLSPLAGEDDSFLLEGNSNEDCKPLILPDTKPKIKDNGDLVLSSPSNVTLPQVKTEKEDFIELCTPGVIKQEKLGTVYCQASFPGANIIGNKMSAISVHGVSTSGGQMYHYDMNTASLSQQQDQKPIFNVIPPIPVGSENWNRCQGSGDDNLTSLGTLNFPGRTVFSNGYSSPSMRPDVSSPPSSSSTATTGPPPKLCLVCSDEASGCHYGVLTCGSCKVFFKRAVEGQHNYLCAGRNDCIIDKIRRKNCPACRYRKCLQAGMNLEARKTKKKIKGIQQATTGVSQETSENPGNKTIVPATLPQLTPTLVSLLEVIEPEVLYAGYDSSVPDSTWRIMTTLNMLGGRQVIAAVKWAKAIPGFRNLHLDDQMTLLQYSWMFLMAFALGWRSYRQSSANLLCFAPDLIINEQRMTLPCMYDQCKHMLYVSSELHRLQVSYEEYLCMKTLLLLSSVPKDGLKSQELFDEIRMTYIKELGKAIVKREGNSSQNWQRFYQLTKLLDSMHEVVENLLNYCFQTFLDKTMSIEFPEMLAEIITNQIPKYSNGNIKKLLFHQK

[2] = molecular target: Glucocorticoid receptor (Homo sapiens) (UniProt P04150); test: GR-EFC Redistribution (AID 451; calls by dose curve; note: potency is the fitted concentration of half-maximal effect); conditions: CHO-K1 GR-EFC translocation, beta-gal luminescence, 2 h
Method in brief: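 CHO-K1 cells stably expressing nuclear-localized β-gal enzyme acceptor and GR fused C-terminally to the enzyme donor fragment; ligand-driven nuclear translocation restores β-gal by complementation. Compounds titrated up to 46 uM final, 2 h at 37 °C; luminescence read.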

[3] = molecular target: Mitogen-activated protein kinase 10 (Mus musculus) (UniProt Q61831); test: JNK3 AlphaScreen Assay (AID 530; active = well fitted curve in either direction with a large enough effect, not every such curve was filed as active;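 note: kinase came from lysate of stimulated human HepG2 cells; signal reports phosphorylation of biotinylated GST-cJun 1-79 at Ser73 with 10 µM ATP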)
Method in brief: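 JNK3 came from HepG2 lysates pre-activated with IL-1beta and TNF-alpha and phosphorylated biotinylated GST-cJun (1-79) at 10 uM ATP, pH 7.6, room temperature. Compounds were titrated. AlphaScreen signal used anti-phospho-cJun (Ser73) antibody.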

[4] = molecular target: 3',5'-cyclic-AMP phosphodiesterase 4B (Homo sapiens) (UniProt Q07343); test: qHTS Assay for Inhibitors of PDE-IV (AID 607; active = well fitted activation curve with a large enough effect in the main read-out, with a control signal flat, not every such curve was filed as active)
Sequence of 3',5'-cyclic-AMP phosphodiesterase 4B (Homo sapiens) (Q07343 whole entry, looked up): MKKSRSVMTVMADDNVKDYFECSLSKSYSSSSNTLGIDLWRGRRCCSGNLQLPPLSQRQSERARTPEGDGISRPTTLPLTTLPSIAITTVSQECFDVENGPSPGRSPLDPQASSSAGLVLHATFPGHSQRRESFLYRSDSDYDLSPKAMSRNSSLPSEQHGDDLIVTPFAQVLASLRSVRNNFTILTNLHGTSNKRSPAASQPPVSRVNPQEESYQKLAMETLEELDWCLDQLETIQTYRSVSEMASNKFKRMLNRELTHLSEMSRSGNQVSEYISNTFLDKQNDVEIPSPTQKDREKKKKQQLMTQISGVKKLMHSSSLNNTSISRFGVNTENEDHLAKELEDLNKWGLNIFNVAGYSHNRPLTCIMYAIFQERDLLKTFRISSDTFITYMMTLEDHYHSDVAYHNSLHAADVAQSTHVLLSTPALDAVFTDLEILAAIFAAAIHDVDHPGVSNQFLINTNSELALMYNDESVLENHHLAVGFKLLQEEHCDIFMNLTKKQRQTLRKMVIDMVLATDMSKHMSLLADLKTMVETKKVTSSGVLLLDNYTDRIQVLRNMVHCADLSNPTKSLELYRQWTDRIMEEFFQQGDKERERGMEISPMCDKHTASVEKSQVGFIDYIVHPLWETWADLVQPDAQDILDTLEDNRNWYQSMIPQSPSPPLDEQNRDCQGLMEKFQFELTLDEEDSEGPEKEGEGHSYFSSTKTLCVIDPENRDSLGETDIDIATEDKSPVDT
Method in brief: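 HEK293 ACTOne cells with CNG channel (1000/well), endogenous PDE4; membrane potential dye, compounds up to 22.9 uM final. Fluorescence Ex 535/Em 590; RO 20-1724 (100 uM final) as reference.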

[5] = molecular target: Cytochrome P450 2C9 (Homo sapiens) (UniProt P11712); test: qHTS Assay for Inhibitors and Substrates of Cytochrome P450 2C9 (AID 883); note: potency is the fitted concentration of half-maximal effect; nearly all actives have a fitted effect of over 60% in size
Sequence of Cytochrome P450 2C9 (Homo sapiens) (P11712 whole entry, looked up): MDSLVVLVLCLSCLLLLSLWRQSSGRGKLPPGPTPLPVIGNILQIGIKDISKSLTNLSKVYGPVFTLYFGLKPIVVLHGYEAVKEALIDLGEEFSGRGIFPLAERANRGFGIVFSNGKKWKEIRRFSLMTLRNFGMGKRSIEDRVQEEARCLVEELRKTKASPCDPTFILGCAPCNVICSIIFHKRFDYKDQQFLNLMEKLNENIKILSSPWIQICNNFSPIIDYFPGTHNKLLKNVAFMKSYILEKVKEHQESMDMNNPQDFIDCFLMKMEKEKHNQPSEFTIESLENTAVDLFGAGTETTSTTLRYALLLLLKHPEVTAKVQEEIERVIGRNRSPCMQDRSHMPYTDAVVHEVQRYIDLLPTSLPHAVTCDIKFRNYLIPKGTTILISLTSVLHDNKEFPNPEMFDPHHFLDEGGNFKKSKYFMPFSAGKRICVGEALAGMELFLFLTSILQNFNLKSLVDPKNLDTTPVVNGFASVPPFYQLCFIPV
Method in brief: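 A luminogenic readout tracked human CYP2C9 (10nM) converting deoxyluciferin (100uM, at KM) in 25mM KPO4 during 60 min at 37C with regenerated NADPH. Values normalized to 57uM sulphaphenazole as complete inhibition.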

[6] = molecular target: Cytochrome P450 3A4 (Homo sapiens) (UniProt P08684); test: qHTS Assay for Inhibitors and Substrates of Cytochrome P450 3A4 (AID 884); note: potency is the fitted concentration of half-maximal effect; nearly all actives have a fitted effect of over 50% in size
Sequence of Cytochrome P450 3A4 (Homo sapiens) (P08684 whole entry, looked up): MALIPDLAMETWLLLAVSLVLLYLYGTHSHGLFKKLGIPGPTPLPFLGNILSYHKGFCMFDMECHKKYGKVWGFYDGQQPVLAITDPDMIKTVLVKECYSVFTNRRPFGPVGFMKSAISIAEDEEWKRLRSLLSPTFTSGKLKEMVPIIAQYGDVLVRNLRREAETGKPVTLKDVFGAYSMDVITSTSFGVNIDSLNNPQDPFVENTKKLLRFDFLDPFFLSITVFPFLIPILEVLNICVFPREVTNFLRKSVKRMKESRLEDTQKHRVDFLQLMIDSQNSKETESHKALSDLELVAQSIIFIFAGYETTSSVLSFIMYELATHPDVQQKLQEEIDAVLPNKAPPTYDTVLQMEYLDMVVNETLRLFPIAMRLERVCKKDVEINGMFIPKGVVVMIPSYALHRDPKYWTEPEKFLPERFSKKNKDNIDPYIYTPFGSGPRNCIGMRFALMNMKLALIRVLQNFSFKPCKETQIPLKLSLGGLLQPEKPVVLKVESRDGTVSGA
Method in brief: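 20 nM human CYP3A4 with 25 uM Luciferin-PPXE (at KM) in 200 mM KPO4, preincubated 10 min with compound; NADPH regeneration started a 60 min RT reaction. Luciferin detected by luminescence, normalized to 57 uM ketoconazole as full inhibition.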

[7] = molecular target: Cytochrome P450 3A4 (Homo sapiens) (UniProt P08684); test: qHTS Assay for Activators of Cytochrome P450 3A4 (AID 885); note: nearly all actives have a fitted effect of over 65% in size
Method in brief: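 Human CYP3A4 (20 nM) with Luciferin-PPXE at 25 uM (its KM) in 200 mM KPO4; 10 min compound preincubation, then NADPH regeneration and 60 min reaction at RT. Luciferin read by luminescence; normalized to 57 uM ketoconazole full inhibition.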

[8] = molecular target: Cytochrome P450 2D6 (Homo sapiens) (UniProt P10635); test: qHTS Assay for Inhibitors and Substrates of Cytochrome P450 2D6 (AID 891); note: potency is the fitted concentration of half-maximal effect; nearly all actives have a fitted effect of over 60% in size
Sequence of Cytochrome P450 2D6 (Homo sapiens) (P10635 whole entry, looked up): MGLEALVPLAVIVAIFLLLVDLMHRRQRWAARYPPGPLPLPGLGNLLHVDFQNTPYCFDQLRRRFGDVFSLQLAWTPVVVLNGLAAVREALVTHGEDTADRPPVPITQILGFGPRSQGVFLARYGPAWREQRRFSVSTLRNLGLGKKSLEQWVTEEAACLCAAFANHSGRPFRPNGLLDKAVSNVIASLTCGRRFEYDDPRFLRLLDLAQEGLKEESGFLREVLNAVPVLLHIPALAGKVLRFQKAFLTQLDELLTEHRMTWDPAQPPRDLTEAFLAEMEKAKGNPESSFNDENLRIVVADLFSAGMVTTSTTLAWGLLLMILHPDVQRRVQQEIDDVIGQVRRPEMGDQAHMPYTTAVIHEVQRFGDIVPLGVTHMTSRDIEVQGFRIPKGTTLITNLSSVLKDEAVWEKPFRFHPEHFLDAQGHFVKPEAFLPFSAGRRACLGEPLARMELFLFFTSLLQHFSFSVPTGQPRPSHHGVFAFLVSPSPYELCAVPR
Method in brief: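 Human CYP2D6 (5 nM) with 30 uM Luciferin-ME EGE (at Km) in 100 mM KPO4, compound preincubated 10 min, then NADPH regeneration system for 60 min at room temperature. Luciferin read by luminescence; normalized to 1.43 uM quinidine.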

[9] = molecular target: Cytochrome P450 2C19 (Homo sapiens) (UniProt P33261); test: qHTS Assay for Inhibitors and Substrates of Cytochrome P450 2C19 (AID 899); note: potency is the fitted concentration of half-maximal effect; nearly all actives have a fitted effect of over 60% in size
Sequence of Cytochrome P450 2C19 (Homo sapiens) (P33261 whole entry, looked up): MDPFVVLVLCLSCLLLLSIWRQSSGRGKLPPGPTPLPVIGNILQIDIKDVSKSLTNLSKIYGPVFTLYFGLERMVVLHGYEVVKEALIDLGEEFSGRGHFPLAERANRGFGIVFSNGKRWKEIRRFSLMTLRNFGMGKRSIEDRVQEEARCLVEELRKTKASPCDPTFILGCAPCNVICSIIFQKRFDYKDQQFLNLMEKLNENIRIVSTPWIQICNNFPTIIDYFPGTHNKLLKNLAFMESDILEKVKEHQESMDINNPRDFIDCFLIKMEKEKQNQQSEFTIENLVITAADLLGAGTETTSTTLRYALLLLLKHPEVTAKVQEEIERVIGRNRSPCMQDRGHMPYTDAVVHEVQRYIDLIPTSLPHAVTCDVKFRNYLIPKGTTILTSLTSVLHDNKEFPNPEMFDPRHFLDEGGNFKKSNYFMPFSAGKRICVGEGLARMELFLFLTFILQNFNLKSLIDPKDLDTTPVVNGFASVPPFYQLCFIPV
Method in brief: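 NADPH-dependent conversion of Luciferin-H EGE (10uM, at KM) by 5nM enzyme in 50mM KPO4, 60 min at 37C following 10 min compound preincubation. Stopped with luciferin detection buffer; luminescence read after 20 min.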

[10] = molecular target: DNA dC->dU-editing enzyme APOBEC-3G (Homo sapiens) (UniProt Q9HC16); test: qHTS for inhibitors of Vif-A3G interactions: Validation (AID 588379)
Sequence of DNA dC->dU-editing enzyme APOBEC-3G (Homo sapiens) (Q9HC16 whole entry, looked up): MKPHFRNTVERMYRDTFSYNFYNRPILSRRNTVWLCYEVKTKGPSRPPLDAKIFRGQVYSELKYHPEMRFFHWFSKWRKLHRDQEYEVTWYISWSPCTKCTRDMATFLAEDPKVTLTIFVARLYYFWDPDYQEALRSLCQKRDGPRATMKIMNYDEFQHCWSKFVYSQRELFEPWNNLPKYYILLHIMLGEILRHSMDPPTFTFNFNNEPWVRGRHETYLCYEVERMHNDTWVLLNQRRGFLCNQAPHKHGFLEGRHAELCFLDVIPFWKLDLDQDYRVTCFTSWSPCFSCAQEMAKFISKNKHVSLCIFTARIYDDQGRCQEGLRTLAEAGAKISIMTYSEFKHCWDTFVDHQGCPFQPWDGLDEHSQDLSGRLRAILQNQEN
Method in brief: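 HeLa cells stably expressing Vif and A3G-eYFP, 700 cells/well, incubated overnight at 37 deg C, then exposed to compound overnight at 37 deg C. Inhibition of Vif-mediated degradation read as increased yellow fluorescence (Ex 488/Em 500-530) by laser-scanning cytometry.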

[11] = molecular target: ATP-dependent 6-phosphofructokinase (Trypanosoma brucei brucei) (UniProt O15648); test: qHTS Assay to Find Inhibitors of T. brucei phosphofructokinase: hit validation (AID 492961);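 note: luminescence reports ADP formed as PFK phosphorylates fructose-6-phosphate with ATP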
Sequence of ATP-dependent 6-phosphofructokinase (Trypanosoma brucei brucei) (O15648 whole entry, looked up): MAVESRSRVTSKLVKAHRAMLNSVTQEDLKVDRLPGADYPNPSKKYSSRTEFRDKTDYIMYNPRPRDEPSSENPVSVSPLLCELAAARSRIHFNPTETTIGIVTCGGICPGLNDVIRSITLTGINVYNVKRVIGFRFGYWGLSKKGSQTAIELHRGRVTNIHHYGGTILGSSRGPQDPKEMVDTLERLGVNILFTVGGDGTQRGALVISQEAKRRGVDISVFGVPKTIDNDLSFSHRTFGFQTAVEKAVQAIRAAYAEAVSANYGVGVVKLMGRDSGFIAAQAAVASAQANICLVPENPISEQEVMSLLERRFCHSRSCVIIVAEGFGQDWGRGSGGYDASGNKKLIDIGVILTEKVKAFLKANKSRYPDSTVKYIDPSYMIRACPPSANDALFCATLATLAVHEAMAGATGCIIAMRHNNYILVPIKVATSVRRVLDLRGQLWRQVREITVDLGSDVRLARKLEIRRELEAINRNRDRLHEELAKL
Method in brief: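 Percent activity derived from corrected luminescence, normalized between 0x and 1x enzyme controls, then fitted to concentration-response curves. Conditions: 1.25 nM PFK, 0.1 mM ATP, 0.5 mM F6P, 45 min RT.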

[12] = molecular target: Luciferin 4-monooxygenase (Photinus pyralis) (UniProt P08659); test: Biochemical firefly luciferase enzyme assay for NPC (AID 624030);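 note: purified P. pyralis luciferase at 10 nM with luciferin and ATP substrate; nearly all actives have a fitted effect of over 70% in size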
Sequence of Luciferin 4-monooxygenase (Photinus pyralis) (P08659 whole entry, looked up): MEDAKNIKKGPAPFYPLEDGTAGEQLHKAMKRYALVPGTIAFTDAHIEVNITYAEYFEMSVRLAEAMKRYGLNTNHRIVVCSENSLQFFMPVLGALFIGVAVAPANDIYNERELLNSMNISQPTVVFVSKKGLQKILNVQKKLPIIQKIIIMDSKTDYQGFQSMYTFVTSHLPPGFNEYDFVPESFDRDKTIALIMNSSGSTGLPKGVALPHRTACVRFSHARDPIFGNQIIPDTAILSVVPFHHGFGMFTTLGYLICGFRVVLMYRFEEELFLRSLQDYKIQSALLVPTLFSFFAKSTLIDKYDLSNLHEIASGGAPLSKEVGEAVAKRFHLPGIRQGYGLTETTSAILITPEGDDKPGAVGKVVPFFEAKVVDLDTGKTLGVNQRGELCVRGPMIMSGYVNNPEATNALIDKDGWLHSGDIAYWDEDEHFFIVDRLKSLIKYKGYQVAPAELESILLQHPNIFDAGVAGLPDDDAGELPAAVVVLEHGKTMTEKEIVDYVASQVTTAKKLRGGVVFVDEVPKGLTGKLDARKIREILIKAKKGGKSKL
Method in brief: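 Counter-screen for direct inhibition of the luciferase enzyme by approved-drug library compounds, run at 10 nM enzyme in 50 mM Tris acetate (final). Luminescence was read within 5 min of enzyme-buffer addition and normalized to PTC124 versus DMSO (0%).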

[13] = S16 Schwann cell viability assay (CellTiter-Glo assay) (AID 624031);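 note: cellular ATP luminescence as a viability measure; nearly all actives have a fitted effect of over 70% in size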
Method in brief: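 CellTiter-Glo ATP luminescence counter-screen in untransfected S16 rat Schwann cells, 24h compound exposure at 37 degree Celsius after overnight seeding (500-750 cells/well); response scaled between cell-free wells and DMSO (0% activity), curves classed by r2 and magnitude.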

[14] = S16 Schwann cell PMP22 intronic element firefly luciferase assay (AID 624032); note: nearly all actives have a fitted effect of over 30% in size
Method in brief: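 Rat S16 Schwann cells stably carrying a PMP22 intronic element-driven Fluc reporter were seeded overnight, then exposed to compounds for 24 h at 37 °C. Luminescence was normalized to PTC124 (positive control) and DMSO (0% activity).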

[15] = S16 Schwann cell PMP22 intronic element beta-lactamase assay (AID 624044; calls by dose curve; note: nearly all actives have a fitted effect of over 15% in size); conditions: S16 rat Schwann cells, PMP22 element beta-lactamase FRET, 24 h; ratio activity, negative = inhibition: at 38.3 µM (top of the series)
Method in brief: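 Rat S16 Schwann cells with beta-Lac driven by a PMP22 intronic element, compound-treated 24 h at 37 °C. LiveBLAzer FRET B/G read: 460 nm normalized to potassium clavulanate vs DMSO; 535 nm FRET as viability; concentration-effect curves classified.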

[16] = qHTS profiling for inhibitors of Plasmodium falciparum proliferation (AID 504749); note: nearly all actives have a fitted effect of over 60% in size; note: potency is the fitted concentration of half-maximal effect; conditions: P. falciparum in erythrocytes, SYBR Green DNA, 72 h, at 28.7 µM (top of the series)
Method in brief: (§1)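 P. falciparum-infected erythrocytes (0.3% parasitemia, 2.5% hematocrit final) were exposed to compounds for 72 h at 37 C in 5% CO2, then lysed with SYBR Green buffer overnight at room temperature; parasite DNA fluorescence was normalized to artemisinin and DMSO controls.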

3D7 = test: as above; conditions: P. falciparum in erythrocytes, SYBR Green DNA, 72 h; series mostly up to 28.7 µM
Method in brief: as §1

C2A = test: as above; conditions: P. falciparum in erythrocytes, SYBR Green DNA, 72 h; series mostly up to 28.7 µM
Method in brief: as §1

CP191 = test: as above; conditions: P. falciparum in erythrocytes, SYBR Green DNA, 72 h; series mostly up to 28.7 µM
Method in brief: as §1

CP192 = test: as above; conditions: P. falciparum in erythrocytes, SYBR Green DNA, 72 h; series mostly up to 28.7 µM
Method in brief: as §1

CP217 = test: as above; conditions: P. falciparum in erythrocytes, SYBR Green DNA, 72 h; series mostly up to 28.7 µM
Method in brief: as §1

CP237 = test: as above; conditions: P. falciparum in erythrocytes, SYBR Green DNA, 72 h; series mostly up to 28.7 µM
Method in brief: as §1

CP250 = test: as above; conditions: P. falciparum in erythrocytes, SYBR Green DNA, 72 h; series mostly up to 28.7 µM
Method in brief: as §1

CP256 = test: as above; conditions: P. falciparum in erythrocytes, SYBR Green DNA, 72 h; series mostly up to 28.7 µM
Method in brief: as §1

CP262 = test: as above; conditions: P. falciparum in erythrocytes, SYBR Green DNA, 72 h; series mostly up to 28.7 µM
Method in brief: as §1

CP268 = test: as above; conditions: P. falciparum in erythrocytes, SYBR Green DNA, 72 h; series mostly up to 28.7 µM
Method in brief: as §1

CP269 = test: as above; conditions: P. falciparum in erythrocytes, SYBR Green DNA, 72 h; series mostly up to 28.7 µM
Method in brief: as §1

CP297 = test: as above; conditions: P. falciparum in erythrocytes, SYBR Green DNA, 72 h; series mostly up to 28.7 µM
Method in brief: as §1

CP315 = test: as above; conditions: P. falciparum in erythrocytes, SYBR Green DNA, 72 h; series mostly up to 28.7 µM
Method in brief: as §1

CP329 = test: as above; conditions: P. falciparum in erythrocytes, SYBR Green DNA, 72 h; series mostly up to 28.7 µM
Method in brief: as §1

DIV14 = test: as above; conditions: P. falciparum in erythrocytes, SYBR Green DNA, 72 h; series mostly up to 28.7 µM
Method in brief: as §1

DIV17 = test: as above; conditions: P. falciparum in erythrocytes, SYBR Green DNA, 72 h; series mostly up to 28.7 µM
Method in brief: as §1

Dd2 = test: as above; conditions: P. falciparum in erythrocytes, SYBR Green DNA, 72 h; series mostly up to 28.7 µM
Method in brief: as §1

ECU = test: as above; conditions: P. falciparum in erythrocytes, SYBR Green DNA, 72 h; series mostly up to 28.7 µM
Method in brief: as §1

FAB9 = test: as above; conditions: P. falciparum in erythrocytes, SYBR Green DNA, 72 h; series mostly up to 28.7 µM
Method in brief: as §1

Compound: O=c1c(O)c(-c2ccccc2)oc2cc(O)cc(O)c12
- Potency [1]: > 46 µM
- Potency [2]: > 46 µM
- Potency [3]: inactive
- Potency [4]: inactive
- Potency [5]: 3.16 µM (active)
- Potency [6]: 15.8 µM (active)
- Potency [7]: inactive
- Potency [8]: 20 µM (active)
- Potency [9]: 3.98 µM (active)
- outcome [10]: inactive

Compound: Cc1ccc2[nH]c3c(N4CCN(Cc5ccc6c(c5)OCO6)CC4)ncnc3c2c1
- Potency [1]: > 20.6 µM

Compound: CC(C)C1=CC2=CC[C@H]3[C@@](C)(CCC[C@]3(C)C(=O)O)[C@@H]2CC1
- Potency [1]: > 46 µM
- Potency [2]: > 46 µM
- Potency [3]: inactive
- Potency [4]: inactive
- Potency [5]: 12.6 µM (active)

Compound: C[C@@](Cc1ccccc1)(NC(=O)CN)c1ccccc1
- Potency [1]: > 46 µM
- Potency [2]: > 46 µM
- Potency [3]: inactive
- Potency [11]: inactive
- outcome [10]: inactive
- Potency [12]: inactive
- Potency [13]: inactive
- Potency [14]: inactive
- Potency [15]: inactive
- activity, negative = inhibition ([16]; parasite line A): 17.9%
- activity, negative = inhibition ([16]; parasite line B): 2.96%
- Potency (3D7): inactive
- Potency (C2A): inactive
- Potency (CP191): inactive
- Potency (CP192): inactive
- Potency (CP217): inactive
- Potency (CP237): 5.62 µM (active)
- Potency (CP250): inactive
- Potency (CP256): inactive
- Potency (CP262): inactive
- Potency (CP268): inactive
- Potency (CP269): inactive
- Potency (CP297): 9.53 µM (active)
- Potency (CP315): inactive
- Potency (CP329): inactive
- Potency (DIV14): 3.79 µM (active)
- Potency (DIV17): 4.78 µM (active)
- Potency (Dd2): 12.6 µM (active)
- Potency (ECU): inactive
- Potency (FAB9): inactive

Source: PubChem BioAssay (NCATS)
